In PubChem BioAssay (Tox21):
Values without a mark were called inactive. Inconclusive results are not listed. Where a call stands in place of a potency, no number is given. The source made the active and inactive calls. Unless noted, calls come from the whole dose curve; as a rule, active = well fitted curve in the direction sought with a large enough effect in the repeat runs; inconclusive = weak or mixed curves; inactive = no such curve, though single readings can be large; an effect the other way counts as inactive or inconclusive.

How the values were obtained:
[1] = biological target: Thyrotropin-releasing hormone receptor (Homo sapiens) (UniProt P34981); assay: qHTS assay to identify small molecule agonists of the thyrotropin-releasing hormone receptor (TRHR) signaling pathway (AID 1346891; calls by dose curve;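 note: HEK293 cells expressing TRHR with calcium dye readout; series mostly up to about 58 µM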)
Sequence of Thyrotropin-releasing hormone receptor (Homo sapiens) (P34981 whole entry, looked up): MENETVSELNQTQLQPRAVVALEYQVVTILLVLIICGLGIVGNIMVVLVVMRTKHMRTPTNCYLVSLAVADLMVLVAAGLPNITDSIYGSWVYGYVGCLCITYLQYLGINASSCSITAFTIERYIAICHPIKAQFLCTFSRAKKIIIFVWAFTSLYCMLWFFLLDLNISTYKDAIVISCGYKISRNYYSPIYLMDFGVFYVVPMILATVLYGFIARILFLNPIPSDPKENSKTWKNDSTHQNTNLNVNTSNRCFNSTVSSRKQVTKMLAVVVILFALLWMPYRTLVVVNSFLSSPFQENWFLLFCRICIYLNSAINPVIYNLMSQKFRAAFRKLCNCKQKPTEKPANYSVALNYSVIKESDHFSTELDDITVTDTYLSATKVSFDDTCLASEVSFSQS
How it was run: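 Agonist-mode calcium mobilisation screen: TRHR-transfected HEK293 cells cultured overnight (18 h), dye-loaded for 2 h at 37 °C, exposed to compounds, and monitored by fluorescence for 3 min.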

[2] = Human pregnane X receptor (PXR) small molecule agonists, qHTS cell viability counter screen (AID 1346977); note: nearly all actives have a fitted effect of over 50% in size
How it was run: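 Measures live-cell protease fluorescence (CellTiter-Fluor) in PXR-Luc HepG2 cells treated 24hr with compounds at 37C. Cells had 5hr to attach before pin transfer of DMSO solutions.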

[3] = Caspase-3/7 induction in HepG2 cells by small molecules, qHTS assay (AID 1346978); note: nearly all actives have a fitted effect of over 15% in size
How it was run: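 Caspase-3/7 induction was measured by Caspase-Glo 3/7 luminescence (30 min, room temperature) after a 17 hr compound exposure of wild-type HepG2 cells seeded at 2,000 per well and pre-incubated 5 hr.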

[4] = Caspase-3/7 induction in CHO-K1 cells by small molecules, qHTS cell viability counter screen (AID 1346979); note: nearly all actives have a fitted effect of over 35% in size
How it was run: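 In the same wells as the caspase read, viability of compound-treated wild-type CHO-K1 cells was assessed using CellTiter-Fluor, added after 16hr at 37C and measured by fluorescence following 1hr further incubation.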

[5] = Caspase-3/7 induction in CHO-K1 cells by small molecules, qHTS assay (AID 1346980); note: nearly all actives have a fitted effect of over 15% in size
How it was run: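 Luminescent Caspase-Glo 3/7 read (30min, room temperature) quantified apoptosis induction. Cells were wild-type CHO-K1, treated with compound for 17hr at 37 C and 5% CO2.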

[6] = Caspase-3/7 induction in HepG2 cells by small molecules, qHTS cell viability counter screen (AID 1346981); note: series mostly up to about 92 µM; nearly all actives have a fitted effect of over 30% in size
How it was run: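 Wild-type HepG2 cells, 2,000/well, settled 5 hr at 37 C, 5% CO2 before compound addition. Viability read by CellTiter-Fluor fluorescence, reagent added after 16 hr compound exposure, then 1 hr at 37C, in the same wells as the caspase read.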

[7] = biological target: Nuclear receptor subfamily 1 group I member 2 (Homo sapiens) (UniProt O75469); assay: Human pregnane X receptor (PXR) small molecule agonists, qHTS assay (AID 1346982); note: nearly all actives have a fitted effect of over 35% in size; note: potency is the fitted concentration of half-maximal effect
Sequence of Nuclear receptor subfamily 1 group I member 2 (Homo sapiens) (O75469 whole entry, looked up): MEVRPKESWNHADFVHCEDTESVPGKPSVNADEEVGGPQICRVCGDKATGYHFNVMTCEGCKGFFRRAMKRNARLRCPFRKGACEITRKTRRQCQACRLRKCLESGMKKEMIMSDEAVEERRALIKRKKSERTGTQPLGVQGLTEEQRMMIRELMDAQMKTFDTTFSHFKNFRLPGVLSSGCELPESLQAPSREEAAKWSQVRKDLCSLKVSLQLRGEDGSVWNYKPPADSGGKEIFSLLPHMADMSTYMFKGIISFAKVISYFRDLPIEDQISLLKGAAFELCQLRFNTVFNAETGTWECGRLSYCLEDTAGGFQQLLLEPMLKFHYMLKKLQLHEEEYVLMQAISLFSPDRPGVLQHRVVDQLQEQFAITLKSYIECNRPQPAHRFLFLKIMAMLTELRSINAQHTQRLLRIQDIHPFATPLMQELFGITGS
How it was run: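 PXR-Luc HepG2 reporter cells (CYP3A4-driven luciferase) in 5% charcoal-stripped FBS medium, plated 5 h before compound addition, then treated 24 h at 37C. Luciferase read by ONE-Glo luminescence after 30 min at room temperature.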

[8] = biological target: Nuclear receptor subfamily 1 group I member 2 (Homo sapiens) (UniProt O75469); assay: CYP3A4 induction through human pregnane X receptor (PXR) by small molecules, qHTS assay (AID 1346984); note: nearly all actives have a fitted effect of over 40% in size
How it was run: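 DPX-2 HepG2 cells carrying a PXR response element and CYP3A4-promoter luciferase construct, treated with compounds 24 hr at 37C. Then P450-Glo CYP3A4 Luciferin-IPA substrate (3uM final) for 3 hr at 37C, One-Glo added, luminescence read.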

[9] = biological target: Nuclear receptor subfamily 1 group I member 2 (Homo sapiens) (UniProt O75469); assay: Human pregnane X receptor (PXR) activation by small molecules, qHTS assay (AID 1346985); note: nearly all actives have a fitted effect of over 40% in size
How it was run: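 DPX-2 cells (HepG2 co-transfected with a PXR response element and a CYP3A4-promoter luciferase construct) were seeded at 2,000 per well, rested 5 hr at 37C, then exposed to DMSO-dissolved compounds for 24 hr. Activation was read as luciferase luminescence.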

[10] = biological target: Cytochrome P450 2D6 (Homo sapiens) (UniProt P10635); assay: Cytochrome P450 Family 2 Subfamily D Member 6 (CYP2D6) small molecule antagonists: luciferase reporter qHTS assay (AID 1671196); note: nearly all actives have a fitted effect of over 50% in size; note: potency is the fitted concentration of half-maximal effect
Sequence of Cytochrome P450 2D6 (Homo sapiens) (P10635 whole entry, looked up): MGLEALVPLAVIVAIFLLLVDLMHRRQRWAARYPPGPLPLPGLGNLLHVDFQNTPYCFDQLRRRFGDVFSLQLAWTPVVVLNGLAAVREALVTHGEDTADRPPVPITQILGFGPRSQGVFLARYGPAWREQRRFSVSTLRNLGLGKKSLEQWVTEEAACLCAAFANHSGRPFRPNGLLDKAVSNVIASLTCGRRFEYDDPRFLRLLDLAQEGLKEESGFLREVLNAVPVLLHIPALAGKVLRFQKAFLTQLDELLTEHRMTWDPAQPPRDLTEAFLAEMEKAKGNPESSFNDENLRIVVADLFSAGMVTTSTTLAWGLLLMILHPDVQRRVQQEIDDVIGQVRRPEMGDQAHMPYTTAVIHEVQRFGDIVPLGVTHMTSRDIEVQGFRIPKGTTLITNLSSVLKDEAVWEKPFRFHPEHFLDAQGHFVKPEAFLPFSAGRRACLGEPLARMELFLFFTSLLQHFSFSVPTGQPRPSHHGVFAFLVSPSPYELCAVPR
How it was run: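 Cell-free P450-Glo system: CYP2D6 with proluciferin substrate was pre-incubated with compound for 10 min, then reacted with NADPH regeneration for 1 h at room temperature. Luciferin product was detected after 20 min, and data were reported as relative luminescence units.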

[11] = biological target: Cytochrome P450 2C19 (Homo sapiens) (UniProt P33261); assay: Cytochrome P450 Family 2 Subfamily C Member 19 (CYP2C19) small molecule antagonists: luciferase reporter qHTS assay (AID 1671197); note: nearly all actives have a fitted effect of over 65% in size; note: potency is the fitted concentration of half-maximal effect
Sequence of Cytochrome P450 2C19 (Homo sapiens) (P33261 whole entry, looked up): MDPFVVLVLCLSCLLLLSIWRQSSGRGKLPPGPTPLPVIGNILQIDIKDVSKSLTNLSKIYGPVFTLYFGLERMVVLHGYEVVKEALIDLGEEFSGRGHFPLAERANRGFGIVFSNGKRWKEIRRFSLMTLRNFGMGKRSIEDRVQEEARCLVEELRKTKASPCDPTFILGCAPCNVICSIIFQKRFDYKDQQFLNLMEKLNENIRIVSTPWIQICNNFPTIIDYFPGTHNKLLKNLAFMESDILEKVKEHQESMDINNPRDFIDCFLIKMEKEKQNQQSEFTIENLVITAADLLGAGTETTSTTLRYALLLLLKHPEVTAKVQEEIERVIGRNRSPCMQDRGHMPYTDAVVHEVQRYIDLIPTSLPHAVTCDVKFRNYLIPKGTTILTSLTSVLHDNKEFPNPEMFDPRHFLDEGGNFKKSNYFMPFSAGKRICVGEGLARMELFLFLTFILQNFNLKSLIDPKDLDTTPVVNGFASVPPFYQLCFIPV
How it was run: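 Light output is proportional to CYP2C19 activity: proluciferin substrate is converted to luciferin, then detected by a luciferin detection reagent that also stops the 1 h, 37C NADPH-driven reaction. Ketoconazole serves as positive control.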

[12] = biological target: Cytochrome P450 2C9 (Homo sapiens) (UniProt P11712); assay: Cytochrome P450 Family 2 Subfamily C Member 9 (CYP2C9) small molecule antagonists: luciferase reporter qHTS assay (AID 1671198); note: nearly all actives have a fitted effect of over 50% in size; note: potency is the fitted concentration of half-maximal effect
Sequence of Cytochrome P450 2C9 (Homo sapiens) (P11712 whole entry, looked up): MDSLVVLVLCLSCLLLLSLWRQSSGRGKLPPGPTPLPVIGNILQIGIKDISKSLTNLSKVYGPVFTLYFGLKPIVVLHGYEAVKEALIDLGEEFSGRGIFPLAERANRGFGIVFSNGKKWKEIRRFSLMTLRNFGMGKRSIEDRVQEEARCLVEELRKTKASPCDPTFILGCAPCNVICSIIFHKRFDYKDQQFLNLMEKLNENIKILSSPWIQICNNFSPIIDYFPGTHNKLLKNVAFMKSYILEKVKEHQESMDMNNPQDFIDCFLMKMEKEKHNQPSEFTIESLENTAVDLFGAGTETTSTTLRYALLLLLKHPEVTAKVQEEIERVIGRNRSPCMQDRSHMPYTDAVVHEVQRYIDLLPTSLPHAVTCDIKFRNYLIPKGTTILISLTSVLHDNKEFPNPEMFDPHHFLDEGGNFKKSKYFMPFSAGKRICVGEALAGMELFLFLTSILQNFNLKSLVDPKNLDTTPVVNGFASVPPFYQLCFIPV
How it was run: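 Enzyme-substrate mix preincubated with compound 10 min at room temperature; reaction started with NADPH regeneration solution, 1 h 37C. Luminescent luciferin product read after 20 min detection reagent.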

[13] = biological target: Cytochrome P450 1A2 (Homo sapiens) (UniProt P05177); assay: Cytochrome P450 Family 1 Subfamily A Member 2 (CYP1A2) small molecule antagonists: luciferase reporter qHTS assay (AID 1671199); note: nearly all actives have a fitted effect of over 50% in size; note: potency is the fitted concentration of half-maximal effect
Sequence of Cytochrome P450 1A2 (Homo sapiens) (P05177 whole entry, looked up): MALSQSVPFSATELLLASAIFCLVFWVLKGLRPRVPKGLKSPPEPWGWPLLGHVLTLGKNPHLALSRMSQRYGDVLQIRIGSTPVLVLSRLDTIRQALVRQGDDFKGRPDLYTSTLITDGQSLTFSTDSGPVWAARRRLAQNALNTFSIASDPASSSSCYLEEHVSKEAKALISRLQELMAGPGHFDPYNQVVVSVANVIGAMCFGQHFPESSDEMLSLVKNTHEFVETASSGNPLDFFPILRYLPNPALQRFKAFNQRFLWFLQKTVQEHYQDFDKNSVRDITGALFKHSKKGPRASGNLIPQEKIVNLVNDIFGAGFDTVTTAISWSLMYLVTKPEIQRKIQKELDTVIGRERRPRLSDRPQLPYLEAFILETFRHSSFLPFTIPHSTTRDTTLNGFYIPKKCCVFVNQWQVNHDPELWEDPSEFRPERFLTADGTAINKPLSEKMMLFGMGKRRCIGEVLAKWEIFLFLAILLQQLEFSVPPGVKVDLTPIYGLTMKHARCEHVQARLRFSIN
How it was run: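 P450-Glo CYP1A2 enzyme–proluciferin substrate mix with compound 10 min at room temperature, then NADPH regeneration 1 h at room temperature. Luciferin detection reagent added, luminescence read after 20 min; furafylline positive control.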

[14] = biological target: Voltage-gated inwardly rectifying potassium channel KCNH2 (Homo sapiens) (UniProt Q12809); assay: Human Ether-a-go-go-Related Gene (hERG) channel small molecule antagonists: fluorescence cell-based qHTS assay (AID 1671200)
Sequence of Voltage-gated inwardly rectifying potassium channel KCNH2 (Homo sapiens) (Q12809 whole entry, looked up): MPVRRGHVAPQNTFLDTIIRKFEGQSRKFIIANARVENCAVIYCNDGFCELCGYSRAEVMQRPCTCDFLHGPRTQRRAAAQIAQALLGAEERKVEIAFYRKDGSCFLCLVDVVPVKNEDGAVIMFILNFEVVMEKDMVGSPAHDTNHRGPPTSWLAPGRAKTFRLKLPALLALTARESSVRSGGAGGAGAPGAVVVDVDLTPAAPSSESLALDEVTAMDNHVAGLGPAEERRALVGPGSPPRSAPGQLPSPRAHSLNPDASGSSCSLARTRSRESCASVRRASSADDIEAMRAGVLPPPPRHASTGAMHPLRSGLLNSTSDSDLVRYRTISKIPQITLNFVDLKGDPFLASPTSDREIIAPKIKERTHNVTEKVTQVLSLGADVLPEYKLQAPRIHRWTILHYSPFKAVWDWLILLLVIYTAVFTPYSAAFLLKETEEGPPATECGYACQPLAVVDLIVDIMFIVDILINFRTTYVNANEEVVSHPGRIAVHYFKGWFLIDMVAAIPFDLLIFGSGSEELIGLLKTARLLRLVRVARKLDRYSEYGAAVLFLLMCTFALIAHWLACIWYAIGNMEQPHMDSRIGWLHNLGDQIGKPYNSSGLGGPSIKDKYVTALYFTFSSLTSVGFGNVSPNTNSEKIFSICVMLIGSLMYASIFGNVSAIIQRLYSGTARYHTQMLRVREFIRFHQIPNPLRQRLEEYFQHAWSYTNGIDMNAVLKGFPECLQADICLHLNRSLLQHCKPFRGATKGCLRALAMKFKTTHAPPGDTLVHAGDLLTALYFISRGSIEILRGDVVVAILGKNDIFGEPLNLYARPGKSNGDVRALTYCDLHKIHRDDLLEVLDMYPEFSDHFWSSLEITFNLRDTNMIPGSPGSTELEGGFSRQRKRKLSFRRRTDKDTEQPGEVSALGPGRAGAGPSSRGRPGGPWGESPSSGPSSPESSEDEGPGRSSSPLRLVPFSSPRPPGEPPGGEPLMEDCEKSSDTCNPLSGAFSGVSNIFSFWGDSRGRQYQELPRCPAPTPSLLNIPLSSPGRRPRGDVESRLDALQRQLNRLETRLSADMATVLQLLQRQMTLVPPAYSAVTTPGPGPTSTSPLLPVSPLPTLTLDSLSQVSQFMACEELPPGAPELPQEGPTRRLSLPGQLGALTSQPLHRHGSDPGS
How it was run: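 Quantitative HTS in hERG-U2OS cells: thallium entry through the channel reports activity, read as continuous 480/540 nm fluorescence over 2 min after stimulus addition.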

[15] = biological target: Cytochrome P450 3A4 (Homo sapiens) (UniProt P08684); assay: Cytochrome P450 Family 3 Subfamily A Member 4 (CYP3A4) small molecule antagonists: luciferase reporter qHTS assay (AID 1671201); note: nearly all actives have a fitted effect of over 50% in size; note: potency is the fitted concentration of half-maximal effect
Sequence of Cytochrome P450 3A4 (Homo sapiens) (P08684 whole entry, looked up): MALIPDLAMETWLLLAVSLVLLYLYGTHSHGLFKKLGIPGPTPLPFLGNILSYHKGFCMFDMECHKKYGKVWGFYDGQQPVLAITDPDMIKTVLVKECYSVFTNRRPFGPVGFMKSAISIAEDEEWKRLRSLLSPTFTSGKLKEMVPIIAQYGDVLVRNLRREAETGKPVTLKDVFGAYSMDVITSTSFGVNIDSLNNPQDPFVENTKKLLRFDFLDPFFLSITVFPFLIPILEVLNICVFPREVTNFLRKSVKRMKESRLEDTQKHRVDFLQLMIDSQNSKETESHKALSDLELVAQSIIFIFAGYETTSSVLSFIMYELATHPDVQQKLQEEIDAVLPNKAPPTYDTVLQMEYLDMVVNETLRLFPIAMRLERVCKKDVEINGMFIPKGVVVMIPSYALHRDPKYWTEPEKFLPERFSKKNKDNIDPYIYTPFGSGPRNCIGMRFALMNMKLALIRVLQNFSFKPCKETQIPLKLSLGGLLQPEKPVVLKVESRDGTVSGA
How it was run: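 Inhibition of CYP3A4 is measured as loss of light: the enzyme converts a proluciferin substrate to luciferin, detected luminescently. Reaction ran 1 h at room temperature with NADPH regeneration after a 10 min compound preincubation.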

Row | Structure (SMILES) | outcome [1] | Potency [2] | outcome [3] | Potency [4] | outcome [5] | outcome [6] | Potency [7] | Potency [8] | Potency [9] | Potency [10] | Potency [11] | Potency [12] | Potency [13] | Potency [14] | Potency [15]
1 | OCCN1C[C@H](O)[C@@H](O)[C@H](O)[C@H]1CO | inactive | inactive | inactive | inactive | inactive | inactive | inactive | inactive | inactive | inactive | inactive | inactive | inactive | inactive | inactive
2 | CN(C)N=Nc1ccccc1 | inactive | inactive | inactive | inactive | inactive | inactive | inactive | – | – | inactive | inactive | inactive | inactive | inactive | inactive
3 | NC(=O)c1ncn([C@@H]2O[C@H](CO)[C@@H](O)[C@H]2O)c1O | inactive | inactive | inactive | inactive | inactive | inactive | inactive | inactive | inactive | – | – | inactive | inactive | inactive | inactive
4 | CO[Si](CCCNCCC[Si](OC)(OC)OC)(OC)OC | inactive | inactive | inactive | inactive | inactive | inactive | inactive | – | – | inactive | inactive | inactive | inactive | inactive | inactive
5 | Cc1nccn1CC1CCc2c(c3ccccc3n2C)C1=O (centres undefined) | inactive | inactive | inactive | inactive | inactive | inactive | inactive | – | – | 17.4 µM (active) | inactive | inactive | – | – | –
6 | C=C[Si](OC)(OC)OC | inactive | inactive | inactive | inactive | inactive | inactive | inactive | – | – | inactive | – | inactive | 34.2 µM (active) | inactive | inactive
7 | C1C2OC2C2C1C1CC2C2OC12 (centres undefined) | inactive | inactive | inactive | inactive | inactive | inactive | inactive | – | – | inactive | 40.1 µM (active) | – | inactive | inactive | inactive
8 | COc1ccc2cc(C=O)ccc2c1 | inactive | inactive | inactive | inactive | inactive | inactive | inactive | – | – | inactive | 15.5 µM (active) | 17.4 µM (active) | 13.8 µM (active) | inactive | inactive
9 | CC1=CCC2C(C1)C2(C)C (centres undefined) | inactive | inactive | inactive | inactive | inactive | inactive | 48.6 µM (active) | – | – | inactive | 39.9 µM (active) | 63.3 µM (active) | – | inactive | 15.9 µM (active)
10 | COc1cccc(Br)c1 | inactive | inactive | inactive | inactive | inactive | inactive | inactive | – | – | inactive | inactive | inactive | inactive | inactive | inactive
11 | CC(C)(O)C(=O)c1ccc(OCCO)cc1 | inactive | inactive | inactive | inactive | inactive | inactive | inactive | – | – | inactive | inactive | – | 35.6 µM (active) | inactive | inactive
12 | CC(C)c1cccc(O)c1 | inactive | inactive | inactive | inactive | inactive | inactive | inactive | – | – | inactive | inactive | inactive | – | inactive | inactive
13 | CC/C=C\CCCCO | inactive | inactive | inactive | inactive | inactive | inactive | inactive | – | – | inactive | inactive | – | inactive | inactive | inactive
14 | CN1[C@@H]2CC[C@H]1CC(NC(=O)n1c(=O)[nH]c3ccccc31)C2 (some centres undefined) | inactive | inactive | inactive | inactive | inactive | inactive | inactive | – | – | 0.776 µM (active) | – | inactive | inactive | – | inactive
15 | OC1OC[C@@H](O)[C@H](O)[C@H]1O (some centres undefined) | inactive | inactive | inactive | inactive | inactive | inactive | inactive | – | – | inactive | inactive | inactive | inactive | inactive | inactive
16 | CCCCC1CCCCC(=O)O1 (centres undefined) | inactive | inactive | inactive | inactive | inactive | inactive | inactive | – | – | inactive | – | inactive | – | inactive | inactive
17 | O=C(O)c1cccc(C(=O)O)n1 | inactive | inactive | inactive | inactive | inactive | inactive | inactive | – | – | inactive | – | inactive | inactive | inactive | inactive
